Experimental data taken from PubChem BioAssay AID493036 (Sanford-Burnham Center for Chemical Genomics, 2011).
About 560 (0.17%) of roughly 330,000 compounds were called active.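 Rule for the calls: active = activation at or above 40% of the spot to cytoplasm intensity ratio, with at least 20 cells analyzed; inconclusive = wells under 20 cells, flagged as cytotoxic or low count; inactive = the rest.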 Many of the other results were omitted from the sample, so actives are more common in it than they were.

What was measured:
[1] = NTR1-driven beta-arrestin-GFP spot formation – imaging, U2OS cells, high content, primary screen (AID 493036); conditions: agonist mode, measured here: cell count, cytotoxicity flag, at 20 µM;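 for activation: 0% = DMSO without peptide and 100% = 100 nM NTR1 peptide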
[2] = molecular target: Neurotensin receptor type 1 (Homo sapiens) (UniProt P30989); experiment: as above; conditions: agonist mode, at 20 µM, stronger effect = higher value
Chain of Neurotensin receptor type 1 (Homo sapiens) (P30989 whole entry, looked up): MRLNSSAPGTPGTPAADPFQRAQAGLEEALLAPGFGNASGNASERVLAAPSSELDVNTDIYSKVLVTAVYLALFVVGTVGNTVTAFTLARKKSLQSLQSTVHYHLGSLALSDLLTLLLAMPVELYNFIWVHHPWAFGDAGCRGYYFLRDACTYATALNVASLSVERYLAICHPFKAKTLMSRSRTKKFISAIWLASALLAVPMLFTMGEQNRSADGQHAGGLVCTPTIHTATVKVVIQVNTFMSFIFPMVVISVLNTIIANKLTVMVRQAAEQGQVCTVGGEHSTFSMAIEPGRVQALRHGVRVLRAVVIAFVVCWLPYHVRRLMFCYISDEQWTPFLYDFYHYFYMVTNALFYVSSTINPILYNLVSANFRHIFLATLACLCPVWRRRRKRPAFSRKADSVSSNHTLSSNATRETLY

SMILES	cell count [1] [cells]	activation [2]
CC(=O)N[C@H]1[C@H]([C@H](O)[C@H](O)CO)OC(C(=O)O)=C[C@@H]1O	69	1.8% (inactive)
O=C(NCc1ccco1)c1cnn2c(C(F)(F)F)cc(-c3ccco3)nc12	40	8.2% (inactive)
CC(C)c1ccc(OCC(O)Cn2cnc3ccccc32)cc1 (stereo unspecified)	46	0.1% (inactive)
CCOC(=O)/C(=C\c1ccc([N+](=O)[O-])cc1)C(=O)c1cc(C(C)=O)c(Nc2ccccc2)s1	50	49.8% (active)
O=C(CCC1CCN(C(=O)c2cccc(Cl)c2F)CC1)Nc1ccccc1	63	0.6% (inactive)
CC1=CC=CN2C1=NC(=O)CC2(C)C(=O)N(CC(=O)NC1CCCC1)c1ccccc1C (stereo unspecified)	39	1% (inactive)
CN(C(=O)c1cccc(NC(=O)C2CCN(C(=O)OC(C)(C)C)CC2)c1)C1CCC1	52	-0.7% (inactive)
CCOc1ccccc1NC(=O)Cn1nnc(C(=O)NCc2cccs2)c1N	61	1.8% (inactive)
Cc1cc(N(C)C)cc(C)[n+]1[O-]	38	0.3% (inactive)
CC(=O)N1c2ccc(S(=O)(=O)N3CCC(C(=O)NC4CCCCC4C)CC3)cc2CC1C (stereo unspecified)	45	2.5% (inactive)
COc1ccc(C)cc1NC(=O)C(Sc1ccccc1)c1ccccc1 (stereo unspecified)	44	1.2% (inactive)
CN1/C(=C\C(=O)c2oc3ccccc3c2N)C(C)(C)c2ccccc21	52	45.5% (active)
CC1(C(=O)N/N=C/c2cc3c(cc2Br)OCO3)CC1(Br)Br (stereo unspecified)	71	5.3% (inactive)
C=CCNc1nc(N)c([N+](=O)[O-])c(NC2CCCCC2)n1	87	5.1% (inactive)
Cc1ccc(S(=O)(=O)N2CCOCC2)cc1NC(=O)COC(=O)c1cnccn1	51	-0.4% (inactive)
CC1=CCC2C(=O)N(c3cccc(C(=O)NC(C)c4ccccc4)c3)C(=O)C2C1 (stereo unspecified)	86	-1.2% (inactive)
O=C(N/N=C/c1c(Cl)[nH]c2ccccc12)c1sc2ccccc2c1Cl	73	41.9% (active)
CC(C)C(C)(C#N)NC(=O)CSc1nc2scc(-c3ccccc3)c2c(=O)[nH]1 (stereo unspecified)	65	6.5% (inactive)
COc1ccc(OC)c(S(=O)(=O)NCCC(C)C)c1	90	-0.7% (inactive)
CCCCNc1c(-c2ccc(OC)c(Sc3ccc(OC)cc3)c2)nc2ccc(Cl)cn12	52	3.2% (inactive)
Oc1ccc(-c2nnc(Nc3ccccc3)c3ccccc23)cc1	62	-0.2% (inactive)
CC(Oc1ccccc1)C(=O)Nc1oc(-c2ccco2)c(-c2ccco2)c1C#N (stereo unspecified)	69	-1.6% (inactive)
CN1CCN(c2nc(Nc3ccc(O)cc3)nc3ccccc23)CC1	47	0.5% (inactive)
